Gal4-VP16 FLuc: counter-screen for ROR gamma inhibitors: Gal4-VP16 reporter; Drosophila S2 Gal4-VP16 UAS-luciferase, luminescence, 20 h; Potency, µM (doses to about 53.6 µM), inactives show at the top dose activity, negative = inhibition, actives largely listed as inhibitors; 3.5% of 310,000 active;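 note: Gal4-VP16 expression switched on by copper sulfate through the metallothionein promoter; % is set by controls: 0 for no effect and ±100 for the full control effect; nearly all actives have a fitted effect of over 50% in size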
RORgamma inh: blocks mouse ROR gamma transcriptional activity; Potency, µM (doses to about 53.6 µM), for the others: top-dose activity change, negative = inhibition, hits mostly inhibitors; P51450; Drosophila S2 Gal4-RORgamma UAS-luciferase reporter, 20 h; 5.4% of 310,000 active; note: % is set by controls: 0 for no effect and ±100 for the full control effect; nearly all actives have a fitted effect of over 60% in size
Target sequence (P51450 whole entry, looked up, the tested form may be a part): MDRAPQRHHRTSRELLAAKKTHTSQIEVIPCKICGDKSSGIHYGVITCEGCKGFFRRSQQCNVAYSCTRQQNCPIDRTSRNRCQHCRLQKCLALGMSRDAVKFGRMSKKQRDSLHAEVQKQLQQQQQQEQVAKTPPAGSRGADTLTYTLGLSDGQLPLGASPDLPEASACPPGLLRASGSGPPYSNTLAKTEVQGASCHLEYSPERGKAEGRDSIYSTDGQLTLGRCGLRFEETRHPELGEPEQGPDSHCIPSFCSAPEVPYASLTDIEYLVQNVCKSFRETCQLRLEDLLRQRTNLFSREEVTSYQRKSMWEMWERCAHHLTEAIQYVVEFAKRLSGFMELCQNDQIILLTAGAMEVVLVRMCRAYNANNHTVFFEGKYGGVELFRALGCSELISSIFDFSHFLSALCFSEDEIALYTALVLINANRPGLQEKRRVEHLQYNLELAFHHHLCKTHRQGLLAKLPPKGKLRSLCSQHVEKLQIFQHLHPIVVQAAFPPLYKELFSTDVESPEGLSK
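Compounds are pin-transferred onto Drosophila Schneider cells expressing a copper-inducible Gal4–ROR gamma transactivation domain fusion. After 1 hr, copper sulfate is added to 700 uM final; luciferase is read 20 hr later.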
PINK1 modulator: modulators of PINK1 expression; PINK1 immunofluorescence, high-content cytometry, 24 h; AID 624263; Potency, µM (doses to about 76.6 µM), inactives show top-dose activation (PINK1 increase), actives largely listed as activators; 0.2% of 410,000 active; active = well fitted activation curve with a large enough effect; inconclusive = small, poorly fitted or top-dose-only effect; cell line not stated here; note: % of control where 0% means no effect; nearly all actives have a fitted effect of over 65% in size
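Compound titrations (5 concentrations, 24 h) on a stable cell line; DMSO and CCCP controls. Endpoint: fixed-cell PINK1 immunofluorescence with mitochondrial, cell and nuclear markers, scanned by microplate cytometer.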
Epigenetic reg: epigenetic control regulation, reporter derepression; murine LDR cells, GFP reporter derepression, 30 h; Potency, µM (series often up to 53.9 µM), without a hit: at the highest dose GFP activation, hits mostly activators; 0.2% of 280,000 active; note: % of control where 0% means no effect; nearly all actives have a fitted effect of over 60% in size
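Murine LDR cells bearing a silenced CMV-driven GFP reporter were exposed to compound for 30 h at 37 C. After PBS washes, GFP-positive cells (20-120 um objects) counted by laser-scanning microplate cytometry.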
ClpP mod: qHTS Assay for Activators of ClpP; purified B. subtilis ClpP, FRET peptide cleavage, 20 min; 1.9% of 340,000 active; ATP-dependent Clp protease proteolytic subunit (Bacillus subtilis (strain 168)), P80244; Potency, µM (series often up to 57.5 µM), without a hit: top-dose activity change, negative = active; active = well fitted falling curve with a large enough effect; inconclusive = small, poorly fitted or top-dose-only effect; inactive = no such curve, though single readings can be large or run the other way; note: the source files actives as falling curves though it sought activators and does not explain the sign; nearly all actives have a fitted effect of over 65% in size
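Buffer: 100 mM Tris/HCl pH8, 100 mM KCl, 0.05% low protease BSA, 2.5% glycerol, 0.01% Tween-20. ClpP 10 microg/mL final; 20 min RT; delta FRET normalized to ADEP and DMSO controls.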
Sfp inh: inhibitors of Bacillus subtilis Sfp phosphopantetheinyl transferase; Biochemical Sfp PPTase activity, qHTS; Potency, µM, for the others: largest response in the series, negative = inhibition, most hits filed as inhibitors; 3.5% of 310,000 active; AID 1490;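 note: the enzyme is Sfp with the accession as filed and its product quenches rhodamine fluorescence; 0% = enzyme reaction without inhibitor and -100% = no enzyme wells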
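After 15 min at room temperature with compound, 15 nM Sfp received 5 uM rhodamine-CoA plus 12.5 uM BHQ-2-ybbR (50 mM Hepes pH 7.6, 10 mM MgCl2). Rate came from the fluorescence difference over 30 min, ex 525/em 598 nm.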
* marks the source's active call; other numbers are inactive results; ? = inconclusive; · = not tested or not shown; [ ] = remark or other dose. A selection: hits, their analogues and other compounds. The true share with any hit is near 8.1%. Unless noted, calls come from the whole dose curve; as a rule, active = well fitted curve in the direction sought with a large enough effect; inconclusive = small, poorly fitted or top-dose-only effect, or another doubt; inactive = no such curve, though single readings can be large; an effect the other way counts as inactive or inconclusive. Potency is the fitted concentration of half-maximal effect.

SMILES	Gal4-VP16 FLuc	RORgamma inh	PINK1 modulator	Epigenetic reg	ClpP mod	Sfp inh
Cc1ccc(C)c(NC2=NS(=O)(=O)c3ccccc32)c1	1.9%	-7.6%	3.2%[38.3 µM]	0.0%	-0.7%	13.8%
Cc1c(Cl)cccc1NC(=O)C1C2C=CC(C2)C1C(=O)O (stereo not drawn)	-5.3%	0.9%	-0.5%	·	-0.6%	-25.3%
CC(/C=N/NC(=O)Cc1cccn1C)=C\c1ccco1	8.4%	-28.4%	-1.0%	0.4%	0.8%	39.8µM*
Cc1cc(OCC(=O)Nc2ccncc2)c(C)cc1Br	12.6µM*	?	-3.9%[38.3 µM]	-1.0%	-2.5%	1.7%
COc1c2ccoc2nc2c(OC)cccc12	-2.4%	-20.2%	-1.3%[38.3 µM]	-3.2%	15.8µM*	6.7%
Cc1cc(C2=NNC(=NC3CC3)SC2)c(C)n1-c1ccccc1	6.31µM*	2.51µM*	39.8µM*	0.0%	-4.2%	-28.3%
COC(=O)c1sccc1S(=O)(=O)N1CCN(c2cccc(C)c2C)CC1	·	·	0.7%	0.0%	-3.4%	·
Cc1ccnc(NC(c2ccccc2)c2ccc3cccnc3c2O)c1 (stereo not drawn)	·	·	2.0%	·	·	·
CCOC(=O)c1c(N)ssc1=S	10.3%	?	·	-0.9%	-1.3%	22.4µM*
COc1ccc(OCC(=O)OCc2cc(=O)n3cc(C)sc3n2)cc1	·	·	-0.5%	0.0%	-10.4%	·
Oc1ccc(Br)cc1-c1n[nH]c(=S)n1Cc1ccccc1	-7.8%	10µM*	-0.4%	·	-15.7%	-15.2%
COc1ccc(/C=N/Nc2nc(C)cc(-c3ccccc3)n2)c(OC)c1	11.2µM*	10µM*	4.4%	·	-4.9%	19.6%
COC(=O)c1scc(S(=O)(=O)C(C)C)c1N/N=C(\C#N)C(=O)c1ccc(Cl)cc1	?	-29.7%	39.8µM*	-0.3%	-9.3%	-7.7%
C=CCc1cccc(/C=N/NC(=O)c2ccc3nc[nH]c3c2)c1O	?	?	7.7%	·	4.6%	21.7%
CC1(CCc2ccccc2)NC(=S)N(c2ccc(Cl)cc2)N1 (stereo not drawn)	?	10µM*	5.5%	?	-2.9%	-86.5%
Cc1sc2nc(CSc3ccc([N+](=O)[O-])cc3)[nH]c(=O)c2c1C	-7.5%	11.8%	·	?	·	50.1µM*
CSC(=NC#N)N1CCN(c2c(C)cccc2C)CC1	13.7%[10 µM]	11.2µM*	-0.3%	-0.3%	·	-7.5%
Nc1c(-c2ccccc2)cnc2c(-c3ccccc3)cnn12	7.08µM*	6.31µM*	2.5%	·	4.1%	18.1%
COC(=O)N/N=C(\C)c1ccc(OC(F)F)cc1	-14.7%	6.1%	-3.5%	0.0%	-0.6%	7.4%
CCCCn1c(=N)c(S(=O)(=O)c2ccc(Cl)cc2)cc2c(=O)n3cccc(C)c3nc21	·	·	2.3%	-0.9%	-1.3%	·
Cc1ccc(C)c(-n2c(C)cc(/C=N/NC(=O)c3c(C)nc4cc(C)ccn34)c2C)c1	14.1µM*	?	9.8%	8.0%	-3.3%	-14.7%
CNC(=O)c1[nH]cnc1C(=O)Nc1ccc(F)cc1	?	12.6µM*	0.2%	·	3.1%	0.5%
CCc1cccc(Nc2ncnc3onc(-c4ccc(F)cc4)c23)c1	·	·	5.9%	0.0%	?	·
Clc1ccc(-c2c[n+](Cc3ccc(Br)cc3)c3n2CCCCC3)cc1	11.2µM*	?	-1.2%	13.9%	·	-16.6%
COc1ccc(-c2cn3cccc(C)c3n2)cc1Br	-8.1%	-25.4%	0.2%	1.3%	?	11.3%
Cc1cccc(-c2nc(C(N)=O)c3c(n2)n(-c2ccc4c(c2)OCO4)c(=O)n3C)c1	·	·	0.6%	-1.1%	-9.9%	·
Cc1cc(C)c2sc(C)[n+](CCCS(=O)(=O)[O-])c2c1	0.8%	15.5%	4.2%	-1.5%	-1.9%	2.51µM*
O=C(O[C@H]1[C@H](Cc2ccccc2)NS(=O)(=O)[C@H]2C[C@@H]3C=C[C@]12O3)c1ccccc1Br	·	·	·	·	2.0%	·
CCCCN(C)CCNC(=O)c1c2c(nc3ccccc13)C(=O)N(C1CCCCC1)C2	·	·	1.7%	1.5%	-29.6%	·
